# In the supplement of paper PMC8728848:
# Many of the other results were omitted from the sample, so the strongest signals are more common in it than they were.
# B1: Gal 3 (Homo sapiens), P17931 (protein)
# chain: MADNFSLHDALSGSGNPNPQGWPGAWGNQPAGAGGYPGASYPGAYPGQAPPGAYPGQAPPGAYHGAPGAYPGAPAPGVYPGPPSGPGAYPSSGQPSAPGAYPATGPYGAPAGPLIVPYNLPLPGGVVPRMLITILGTVKPNANILDFQRGNDVAFHFNPRFNENNRRVIVCNTKLDNNWAREERQSVFPFESGKPFKIQVLVEPDHFKVAVNDAHLLQYNHRVKKLNEISKLGISGDIDLTSASYTMI
# Key:
# Assay in all cases: glycan array binding signal (z-score within array); higher = stronger binding
# Settings in all cases: glycan notation: IUPAC condensed, linker removed; mutation: G182A
# Fuc(a1-2)Gal(b1-4)GlcNAc = target: Fuc(a1-2)Gal(b1-4)GlcNAc
# Procedure, shortened: (§1)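 The binding signal is a Z-score computed within each array. Data were drawn from 3228 arrays in the Consortium for Functional Glycomics database, restricted to those with a known protein sequence. Scores were averaged over arrays of the same protein sequence at different concentrations or buffers, and over linkers, and negative values can be taken as non-binding.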
# [1] = target: Fuc(a1-2)Gal(b1-4)GlcNAc(b1-3)Gal(b1-4)GlcNAc(b1-3)Gal(b1-4)GlcNAc
# Procedure, shortened: as §1
# [2] = target: Fuc(a1-2)Gal(b1-4)GlcNAc(b1-3)GalNAc
# Procedure, shortened: as §1
# [3] = target: Fuc(a1-2)[Gal(a1-3)]Gal(b1-4)GlcNAc
# Procedure, shortened: as §1
# [4] = target: Fuc(a1-2)[Gal(a1-3)]Gal(b1-4)GlcNAc(b1-2)Man(a1-3)[Fuc(a1-2)[Gal(a1-3)]Gal(b1-4)GlcNAc(b1-2)Man(a1-6)]Man(b1-4)GlcNAc(b1-4)GlcNAc
# Procedure, shortened: as §1
# [5] = target: Fuc(a1-2)[GalNAc(a1-3)]Gal(b1-4)GlcNAc(b1-2)Man(a1-3)[Fuc(a1-2)[GalNAc(a1-3)]Gal(b1-4)GlcNAc(b1-2)Man(a1-6)]Man(b1-4)GlcNAc(b1-4)GlcNAc
# Procedure, shortened: as §1
# [6] = target: Fuc(a1-2)[GalNAc(a1-3)]Gal(b1-4)GlcNAc(b1-3)Gal(b1-4)GlcNAc(b1-3)Gal(b1-4)GlcNAc
# Procedure, shortened: as §1
# [7] = target: Fuc(a1-3)[Gal(b1-4)]GlcNAc(b1-2)Man(a1-3)[Fuc(a1-3)[Gal(b1-4)]GlcNAc(b1-2)Man(a1-6)]Man(b1-4)GlcNAc(b1-4)GlcNAc
# Procedure, shortened: as §1
# [8] = target: Fuc(a1-3)[Gal(b1-4)]GlcNAc(b1-3)Gal(b1-3)[Fuc(a1-4)]GlcNAc
# Procedure, shortened: as §1
# Gal(a1-3)GalNAc = target: Gal(a1-3)GalNAc
# Procedure, shortened: as §1
# Gal(a1-4)Gal(b1-4)Glc = target: Gal(a1-4)Gal(b1-4)Glc
# Procedure, shortened: as §1
# [9] = target: Gal(b1-3)GalNAc(b1-4)Gal(b1-4)Glc
# Procedure, shortened: as §1
# [10] = target: Gal(b1-4)GlcNAc(b1-2)Man(a1-6)[Man(a1-3)]Man(b1-4)GlcNAc(b1-4)GlcNAc
# Procedure, shortened: as §1
# [11] = target: Gal(b1-4)GlcNAc(b1-3)Gal(b1-4)GlcNAc(b1-3)Gal(b1-4)GlcNAc
# Procedure, shortened: as §1
# [12] = target: Gal(b1-4)GlcNAc(b1-6)Gal(b1-4)GlcNAc
# Procedure, shortened: as §1
# [13] = target: Gal3S(b1-3)[Fuc(a1-4)]GlcNAc
# Procedure, shortened: as §1
# GalNAc(a1-3)Gal = target: GalNAc(a1-3)Gal
# Procedure, shortened: as §1
# [14] = target: GalNAc(b1-3)Gal(a1-6)Gal(b1-4)Glc
# Procedure, shortened: as §1
# [15] = target: GlcNAc(a1-4)Gal(b1-4)GlcNAc(b1-3)Gal(b1-4)GlcNAc(b1-3)Gal(b1-4)GlcNAc
# Procedure, shortened: as §1
# [16] = target: GlcNAc(b1-3)Gal(b1-4)GlcNAc(b1-3)Gal(b1-4)GlcNAc
# Procedure, shortened: as §1
# GlcNAc3Prop(b1-4)GlcNAc = target: GlcNAc3Prop(b1-4)GlcNAc
# Procedure, shortened: as §1
# Man(a1-2)Man(a1-3)Man = target: Man(a1-2)Man(a1-3)Man
# Procedure, shortened: as §1
# [17] = target: Man(a1-2)Man(a1-3)[Man(a1-2)Man(a1-6)]Man
# Procedure, shortened: as §1
# [18] = target: Neu5Ac(a2-3)Gal(b1-3)[Fuc(a1-4)]GlcNAc(b1-3)Gal(b1-3)[Fuc(a1-4)]GlcNAc
# Procedure, shortened: as §1
# [19] = target: Neu5Ac(a2-3)Gal(b1-4)GlcNAc(b1-2)Man(a1-3)[Neu5Ac(a2-6)Gal(b1-4)GlcNAc(b1-2)Man(a1-6)]Man(b1-4)GlcNAc(b1-4)GlcNAc
# Procedure, shortened: as §1
# Neu5Ac(a2-3)GalNAc = target: Neu5Ac(a2-3)GalNAc
# Procedure, shortened: as §1
# Neu5Ac(a2-6)Gal(b1-4)Glc = target: Neu5Ac(a2-6)Gal(b1-4)Glc
# Procedure, shortened: as §1
# [20] = target: Neu5Ac(a2-6)Gal(b1-4)GlcNAc
# Procedure, shortened: as §1
# [21] = target: Neu5Ac(a2-6)Gal(b1-4)GlcNAc(b1-3)GalNAc
# Procedure, shortened: as §1
# [22] = target: Neu5Ac(a2-6)GlcNAc(b1-4)GlcNAc(b1-4)GlcNAc
# Procedure, shortened: as §1
binder,measurement,setting,value
B1,glycan array binding signal (z-score),Fuc(a1-2)Gal(b1-4)GlcNAc,-0.188
same,glycan array binding signal (z-score),[1],5.12
same,glycan array binding signal (z-score),[2],-0.187
same,glycan array binding signal (z-score),[3],1.68
same,glycan array binding signal (z-score),[4],9.17
same,glycan array binding signal (z-score),[5],5.25
same,glycan array binding signal (z-score),[6],6.29
same,glycan array binding signal (z-score),[7],-0.191
same,glycan array binding signal (z-score),[8],-0.188
same,glycan array binding signal (z-score),Gal(a1-3)GalNAc,-0.185
same,glycan array binding signal (z-score),Gal(a1-4)Gal(b1-4)Glc,-0.192
same,glycan array binding signal (z-score),[9],-0.189
same,glycan array binding signal (z-score),[10],-0.197
same,glycan array binding signal (z-score),[11],7.13
same,glycan array binding signal (z-score),[12],-0.196
same,glycan array binding signal (z-score),[13],-0.186
same,glycan array binding signal (z-score),GalNAc(a1-3)Gal,-0.192
same,glycan array binding signal (z-score),[14],-0.19
same,glycan array binding signal (z-score),[15],9.32
same,glycan array binding signal (z-score),[16],4.53
same,glycan array binding signal (z-score),GlcNAc3Prop(b1-4)GlcNAc,-0.182
same,glycan array binding signal (z-score),Man(a1-2)Man(a1-3)Man,-0.189
same,glycan array binding signal (z-score),[17],-0.189
same,glycan array binding signal (z-score),[18],-0.187
same,glycan array binding signal (z-score),[19],-0.168
same,glycan array binding signal (z-score),Neu5Ac(a2-3)GalNAc,-0.192
same,glycan array binding signal (z-score),Neu5Ac(a2-6)Gal(b1-4)Glc,-0.183
same,glycan array binding signal (z-score),[20],-0.177
same,glycan array binding signal (z-score),[21],-0.143
same,glycan array binding signal (z-score),[22],-0.191
